Source: PubChem BioAssay
IL1B secr inh: qHTS for Inhibitors of Inflammasome Signaling: IL-1-beta AlphaLISA Primary Screen. 360,000 compounds, 4.7% hits. THP-1 LPS/ATP IL-1B secretion, AlphaLISA, 16 h; hits give low values. activity change, % at 57.5 µM; in the data active means activity change below about -50%; inconclusive means mostly about -30% to -49%
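THP-1 cells pretreated 1 hr with compounds (up to 57.5 uM final), then stimulated with LPS (250 ng/mL final) plus ATP (1.25 mM final); secreted IL-1B measured by AlphaLISA after 16 hr, decreased signal indicating inhibition.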
HepG2 viability: qHTS for Inhibitors of TGF-b: Cytotox Counterscreen; HepG2 CAGA-GFP viability, ATP luminescence, 18 h; Potency, µM (doses to about 46.1 µM), most hits filed as cytotoxic; 410,000 compounds, 0.76% hits; AID 588856, 2011
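HepG2 CAGA-GFP cells (1000/well, DMEM with 1% FBS) received compound, then TGF-beta at 500 pg/mL final, and were incubated 18 hours at 37 degrees C. Viability was read by CellTiter-Glo luminescence. Media-only wells were set as complete cell-killing and DMSO as no toxicity.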
S-ASM inh: Inhibitors of Secretory Acid Sphingomyelinase (S-ASM): qHTS | Sphingomyelin phosphodiesterase (Homo sapiens), P17405 | AID 504937, 2011 | 340,000 compounds, 0.006% hits | Potency, µM (titrated, usually from 57.5 µM), most hits filed as inhibitors | placental ASM, HMU-PC fluorogenic substrate, 60 min
Target sequence (P17405 47-631 limits assumed): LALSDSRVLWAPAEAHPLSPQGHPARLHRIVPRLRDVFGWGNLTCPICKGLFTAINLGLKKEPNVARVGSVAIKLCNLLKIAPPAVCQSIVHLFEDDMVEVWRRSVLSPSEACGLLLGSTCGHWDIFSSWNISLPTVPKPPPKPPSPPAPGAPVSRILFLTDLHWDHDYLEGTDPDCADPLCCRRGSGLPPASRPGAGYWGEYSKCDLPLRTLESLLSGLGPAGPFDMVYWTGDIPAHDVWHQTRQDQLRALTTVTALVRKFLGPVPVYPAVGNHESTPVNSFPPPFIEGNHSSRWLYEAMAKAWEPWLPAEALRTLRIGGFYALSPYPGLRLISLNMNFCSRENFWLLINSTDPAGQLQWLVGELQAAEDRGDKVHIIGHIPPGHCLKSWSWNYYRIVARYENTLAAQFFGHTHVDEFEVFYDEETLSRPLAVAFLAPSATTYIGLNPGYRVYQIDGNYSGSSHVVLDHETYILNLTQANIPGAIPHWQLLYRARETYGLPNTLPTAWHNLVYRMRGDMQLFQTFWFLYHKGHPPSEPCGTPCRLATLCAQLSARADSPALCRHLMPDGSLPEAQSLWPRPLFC
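Fluorogenic HMU-PC substrate (9 uM final) is turned over by placental ASM in 60 min at 37 C after a 10 min compound preincubation. Reaction ended by alkaline stop (pH 10), with fluorescence read at 386/447 nm.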
DT40 TDP1 CPT: qHTS for Inhibitors of human tyrosyl-DNA phosphodiesterase 1 (TDP1): qHTS in cells in presence of CPT. chicken DT40 Tdp1-/-;hTDP1 cells + 20 nM CPT, ATP luminescence, 48 h. Potency, µM (series often up to 46.2 µM), actives largely listed as inhibitors. 420,000 compounds, 12% hits. AID 686979, 2013; further: nearly all actives have a fitted effect of over 55% in size
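Chicken DT40 Tdp1-/- cells complemented with human TDP1, 400 cells/well, exposed to compounds plus 20 nM camptothecin for at least 48 h at 37 C; viability read as ATP content by CellTiter-Glo luminescence.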
TGFb inhibitor: qHTS for Inhibitors of TGF-b | HepG2 CAGA-GFP TGF-b/SMAD3 reporter, GFP fluorescence, 18 h; TGF-beta stimulated, 500 pg/mL final | Potency, µM (highest dose often 46.1 µM), most hits filed as inhibitors | 410,000 compounds, 1.2% hits; further: nearly all actives have a fitted effect of over 65% in size
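Cell-based qHTS in HEPG2 carrying a CAGA-GFP Smad reporter; compounds added before 500 pg/mL final TGF-beta, 18 h incubation at 37 degrees C, GFP fluorescence quantified per cell by imaging cytometry.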
DT40 TDP1 no CPT: qHTS for Inhibitors of human tyrosyl-DNA phosphodiesterase 1 (TDP1): qHTS in cells in absence of CPT. Potency, µM (top dose mostly 46.2 µM), hits mostly inhibitors. DT40 Tdp1-/- hTDP1 cells, no CPT, ATP luminescence, 48 h. AID 686978, 2013. 420,000 compounds, 15% hits; further: nearly all actives have a fitted effect of over 55% in size
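Compound effects on proliferation are scored in DT40 Tdp1-/-;hTDP1 cells in the absence of CPT. ATP levels (CellTiter-Glo luminescence) are recorded after a ≥48 hr, 37 °C incubation.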
Large screens that a line does not name were inactive. This is a sample that favours compounds with a hit; in the whole collection about 19% have one here. Unless noted, the call rests on the fitted dose curve; in most records, active means well fitted curve in the direction sought with a large enough effect; inconclusive means small, poorly fitted or top-dose-only effect, or another doubt; inactive means no such curve, though single readings can be large; an effect the other way counts as inactive or inconclusive.

Cc1cccc(N2CCN(S(=O)(=O)c3c(C)[nH]c(C)c3C(=O)N3CCCC3)CC2C)c1 (stereo unspecified)	none
CCCCCCc1cc2cc(C(=O)Nc3cccc(OC)c3)c(=O)oc2cc1O	DT40 TDP1 CPT 2.59µM, DT40 TDP1 no CPT 3.66µM
COc1ccc(OC)c(NC(=O)CCNS(=O)(=O)c2ccc3c(c2)CC(C)N3C(C)=O)c1 (stereo unspecified)	none (no result: S-ASM inh)
O=C(O)c1ccc(N=c2oc3cc(O)ccc3cc2C(=O)NCc2ccccc2)cc1	none
CCOC(=O)C1CCCN(S(=O)(=O)CCNC(=O)c2cccc(OC)c2)C1 (stereo unspecified)	IL1B secr inh -68.2
Cc1cc(NCCN2CCOCC2)c2ccc3ccccc3c2n1	IL1B secr inh -82, DT40 TDP1 CPT inconclusive, DT40 TDP1 no CPT inconclusive
C[C@H](NC(=O)C1CCN(S(=O)(=O)c2ccccc2)CC1)C(=O)NCc1cccc(C(F)(F)F)c1	none
O=C(Nc1ccc(-c2noc(CCc3ccccc3)n2)cc1)c1ccco1	DT40 TDP1 CPT 18.4µM, TGFb inhibitor inconclusive, DT40 TDP1 no CPT inconclusive
COc1ccc(OC)c(CCNC(=O)CCc2cn(Cc3cc(C)ccc3C)c3ccccc23)c1	DT40 TDP1 CPT inconclusive, DT40 TDP1 no CPT inconclusive (no result: IL1B secr inh, S-ASM inh)
Cc1ccc(S(=O)(=O)N2CCCN(S(=O)(=O)c3ccc4ccccc4c3)CC2)cc1	DT40 TDP1 CPT 8.2µM, DT40 TDP1 no CPT inconclusive
CCOC(=O)C1=C(CS(=O)(=O)c2cccc(C(F)(F)F)c2)NC(=O)NC1c1cccc(OC)c1 (stereo unspecified)	DT40 TDP1 CPT inconclusive, DT40 TDP1 no CPT inconclusive (no result: IL1B secr inh, S-ASM inh)
Nc1nc2ccccc2cc1C(=O)NCc1ccc(-c2ccccc2)cc1	DT40 TDP1 CPT 1µM, DT40 TDP1 no CPT 0.16µM (no result: HepG2 viability, S-ASM inh, TGFb inhibitor)
COc1ccccc1C1CC(=O)Nc2cc3c(cc21)OCCO3 (stereo unspecified)	DT40 TDP1 CPT 5.2µM, TGFb inhibitor inconclusive, DT40 TDP1 no CPT 5.2µM
O=C(CCS(=O)(=O)c1ccccc1)N(Cc1cccnc1)c1nc2ccc(Cl)cc2s1	DT40 TDP1 CPT 5.8µM, DT40 TDP1 no CPT 13µM (no result: IL1B secr inh, S-ASM inh)
CCOC(=O)C[C@H]1c2cc(F)ccc2S(=O)(=O)N1C1CCCC1	DT40 TDP1 no CPT inconclusive
O=C(c1cnccn1)N1CCC[C@@]2(CCN(Cc3nccs3)C2)C1	none (no result: IL1B secr inh, HepG2 viability, S-ASM inh, TGFb inhibitor)
CC(=O)Nc1ccc(-c2ccnc3c2CC(C)(C(=O)Nc2ccc(C(C)C)cc2)O3)cc1 (stereo unspecified)	IL1B secr inh -84, DT40 TDP1 CPT 23µM, TGFb inhibitor inconclusive, DT40 TDP1 no CPT 21µM (no result: S-ASM inh)
O=C(c1ccco1)N1CCN(CCCCN2C(=O)c3ccccc3C2=O)CC1	IL1B secr inh -69
COc1ccc(NC(=O)c2sc3nc[nH]c(=O)c3c2C)cc1Cl	none (no result: IL1B secr inh, S-ASM inh)
CCOC(=O)N1CCc2c(sc3c2c(=O)n(Cc2ccccc2)c(=O)n3CC(=O)Nc2ccccc2F)C1	none (no result: IL1B secr inh, S-ASM inh)
Cn1cc(CN2CCC(C(=O)Nc3cccc(-c4cccc(F)c4)c3)CC2)cn1	DT40 TDP1 CPT inconclusive, TGFb inhibitor 11µM, DT40 TDP1 no CPT inconclusive
COc1ccc(-c2cc3c(=O)n(CC(=O)NCc4ccc(C)cc4)ncn3n2)cc1	DT40 TDP1 CPT 7.31µM, DT40 TDP1 no CPT 6.51µM
CCOc1ccc(NC(=O)CCSc2nc3c(c(CC)c2C#N)C(=O)CC(C)(C)C3)cc1	DT40 TDP1 CPT inconclusive, DT40 TDP1 no CPT 20.6µM
CC(NC(=O)COc1ccc(/C=N/NC(=O)CO)cc1)c1ccccc1 (stereo unspecified)	none
CCOC(=O)C1=CCN(S(=O)(=O)c2ccccc2C)C1c1ccccc1 (stereo unspecified)	DT40 TDP1 CPT 29µM, TGFb inhibitor inconclusive, DT40 TDP1 no CPT 18µM (no result: S-ASM inh)
COc1ccccc1C(c1nnnn1Cc1ccco1)N1CCN(c2cccc(C)c2C)CC1 (stereo unspecified)	IL1B secr inh inconclusive, DT40 TDP1 CPT 18.4µM, DT40 TDP1 no CPT 16.4µM
CCOC(=O)c1c(C)oc2c1c(C=NC1CCS(=O)(=O)C1)c(O)c1ccccc12 (stereo unspecified)	DT40 TDP1 CPT 23µM, DT40 TDP1 no CPT 21µM
CC(=O)N1c2ccc(C)cc2C(c2ccccc2)CC1C (stereo unspecified)	IL1B secr inh -55, DT40 TDP1 CPT inconclusive, DT40 TDP1 no CPT inconclusive
CN(C)c1ccc(N=Nc2ccnc3ccccc23)cc1	DT40 TDP1 CPT inconclusive, DT40 TDP1 no CPT 22µM (no result: IL1B secr inh, S-ASM inh)
Cc1cccc(C)c1OCc1cc(=O)n2ccsc2n1	DT40 TDP1 no CPT inconclusive (no result: IL1B secr inh, S-ASM inh)
COc1ccc(-n2c(C)cc(/C=N/Nc3nnc(C)n3N)c2C)cc1	IL1B secr inh -81, HepG2 viability 5µM, DT40 TDP1 CPT 23µM, TGFb inhibitor 3.5µM, DT40 TDP1 no CPT 16µM
CCN1c2ccccc2-c2nc(SCC(=O)Nc3cc(OC)cc(OC)c3)ncc2S1(=O)=O	none (no result: IL1B secr inh, S-ASM inh)
O=S(=O)(c1cccc2nonc12)N1CCCCC1	none
Cc1cc(=O)[nH]c(/N=C(\N)Nc2ccc3c(c2)OCCO3)n1	none
CCN1C(=O)[C@H]2[C@H]3CN=C(SC)N3[C@@](CC)(C(=O)OC)[C@H]2C1=O	TGFb inhibitor inconclusive
CCCCOc1ccc(S(=O)(=O)N2CCN(c3ccccc3OCC)CC2)cc1	DT40 TDP1 no CPT inconclusive (no result: IL1B secr inh, S-ASM inh)
Cc1ccc(Cl)cc1NC1=NC(=S)N(C(C)C)C12CCCCC2	DT40 TDP1 CPT inconclusive, DT40 TDP1 no CPT 18.4µM
CCOC(=O)c1oc2ccc(OC)cc2c1NC(=O)CN1CCN(C)CC1	none
O=C(Nc1ccc(Cl)c(C(F)(F)F)c1)C(Cc1ccccc1)NS(=O)(=O)c1ccc(Br)s1 (stereo unspecified)	none (no result: IL1B secr inh, S-ASM inh)
Cc1c(C(=O)NC(=S)Nc2ccc(NC(=O)c3cccs3)cc2)cccc1[N+](=O)[O-]	DT40 TDP1 CPT inconclusive, DT40 TDP1 no CPT 13µM
O=C(Nc1ccc(C(F)(F)F)cc1)C1CCCN(c2cnccn2)C1 (stereo unspecified)	DT40 TDP1 CPT inconclusive, DT40 TDP1 no CPT inconclusive (no result: IL1B secr inh, S-ASM inh)
Nc1nnc(/C=C/c2cccc([N+](=O)[O-])c2)s1	DT40 TDP1 no CPT inconclusive
CCc1ccccc1NC(=O)C1CCCN(S(=O)(=O)c2cccc3nsnc23)C1 (stereo unspecified)	DT40 TDP1 CPT inconclusive, DT40 TDP1 no CPT inconclusive (no result: IL1B secr inh, S-ASM inh)
